Source: PubChem BioAssay (NCI)
Compounds without any hit were thinned out: in the full panel of roughly 83,000, 20% have a hit.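 96-well plates, one dose, 48 hours. Percent growth reported; active if below 10.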 Unmarked numbers belong to inactive results. The source made the active and inactive calls.

Test system: RXF 393 renal
Experiment: NCI-60 one-dose screen, 48 h (100 = growth as untreated, 0 = no growth, -100 = all killed)
Conditions: 10 µM

Structure (SMILES) | growth
CC(C)N(CCOc1cccc(-c2nc3sccn3c2-c2ccnc(S(C)(=O)=O)n2)c1)C(C)C | 65.3%
O=C(CSc1nnc(-c2ccc(Cl)cc2)o1)Nc1ccc(C(=O)/C=C/c2ccc(Cl)cc2)cc1 | 99.1%
CC[C@@H](C(=O)[C@@H](C)[C@@H](O)[C@H](C)[C@@H]1O[C@@H]([C@@H](CC)C(=O)N(CC)CC)CC[C@@H]1C)C1O[C@]2(C=CC(=O)[C@]3(CC[C@@](C)([C@H]4CC[C@](O)(CC)[C@H](C)O4)O3)O2)[C@H](C)C[C@@H]1C (some centres not stated) | 28.2%
COc1ccc(-c2onc(N)c2-c2cc(OC)c3c(c2)OCO3)cc1 | 24.8%
CCN(CC)CCOc1cccc2c1C(=O)c1cccc(OCCN(CC)CC)c1C2=O | 42.4%
COc1cc(/C=C/c2cc(/C=C/c3ccc(O)c(OC)c3)n(C(=O)Nc3ccc(C)cc3)n2)ccc1O | -47.5% (active)
CCOC(=O)c1cc(C(=O)c2ccc(F)cc2F)n2ccccc12 | 99.3%
COc1cc2c(cc1NC(=O)C(Cl)Cl)-c1ccc(NC(=O)C(Cl)Cl)cc1C2 | -59.2% (active)
COc1ccc(-c2cc(-c3ccccc3)nc(SCCCC(=O)NO)n2)cc1 | -40.8% (active)
O=S(=O)(Oc1ccc(-c2ccc3sccc3c2)cc1)c1ccc(F)cc1 | 110%
COc1cc(-c2nn(-c3ccc(NC(=O)NCCCNC(=O)c4ccccc4)cc3)cc2-c2ccncc2)ccc1Cl | 25.2%
CN(C)CCCOc1ccc(OCCCN(C)C)c2c1C(=O)c1ccccc1C2=O | -9.08% (active)
